Activity calls are given as the source filed them. How the source made its calls: active means hit-call score of the fitted dose curve at least 0.9, where 1 is the maximum; inactive means score below 0.9.

Drawing on PubChem BioAssay (EPA / NIEHS), this text covers outcome and AC50 for 18 molecules.

Test [1] has as its target Paired box protein Pax-6 (Homo sapiens) (UniProt P26367). The test is described as follows: ATG_Pax6_CIS: Attagene CIS-FACTORIAL HepG2 Assay for human Paired Box 6 (PAX6) (AID 2282956). The settings on record: HepG2 CIS-FACTORIAL PAX6 reporter transcription, RNA readout; actives raise or lower the signal. In outline:
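HepG2 cells transiently transfected with multiplexed cis-promoter reporter units (endogenous TF activity) were dosed for 24 h. Reporter mRNA was quantified by RT-PCR, 6-FAM labeling, HpaI digestion and capillary electrophoresis; bidirectional fitting versus DMSO baseline.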

Test [2] in a line: ATG_PXRE_CIS: Attagene CIS-FACTORIAL HepG2 Assay for human Pregnane X Receptor Element (PXRE) (AID 2282957). The settings on record: HepG2 Attagene CIS-FACTORIAL PXRE reporter, mRNA; actives raise or lower the signal. The essentials:
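Multiplexed cis-reporter assay in transiently transfected human HepG2 cells; 24 h chemical exposure. Reporter transcripts quantified by RT-PCR with fluorescent labeling and capillary electrophoresis.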

Test [3] in a line: ATG_PPRE_CIS: Attagene CIS-FACTORIAL HepG2 Assay for human Peroxisome Proliferator-activated Response Element (PPRE) (AID 2282958). To be noted: HepG2 PPRE cis-element reporter, Attagene transcription factor profiling; actives raise or lower the signal. The essentials: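 Transcript-level reporter induction in transfected HepG2 cells after 24 h chemical exposure, quantified by fluorescence from RT-PCR products separated by capillary electrophoresis.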

Test [4] can be described thus: ATG_RORE_CIS: Attagene CIS-FACTORIAL HepG2 Assay for human RAR-related Orphan Receptor Element (RORE) (AID 2282959). The settings on record: HepG2 Attagene cis-factorial RORE reporter, mRNA; actives raise or lower the signal. The essentials: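 Multiplexed reporter assay measuring mRNA induction from a cis promoter element in transiently transfected HepG2 cells after 24 h treatment. Detection via RT-PCR and capillary electrophoresis fluorescence; DMSO serves as baseline.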

Test [5] can be described thus: ATG_Sox_CIS: Attagene CIS-FACTORIAL HepG2 Assay for human SRY-box transcription factor (SOX) (AID 2282960). To be noted: HepG2 Attagene cis-factorial SOX reporter, mRNA; actives raise or lower the signal. In outline:
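Cells were transfected with reporter constructs under cis-regulatory promoters, then exposed to chemicals for 24 h. Reporter transcripts were quantified by fluorescence after RT-PCR and capillary electrophoresis; activity was fitted in both directions against DMSO.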

Test [6] has as its target Transcription factor Sp1 (Homo sapiens) (UniProt P08047). Briefly: ATG_Sp1_CIS: Attagene CIS-FACTORIAL HepG2 Assay for human Specificity Protein 1 (Sp1) (AID 2282961). To be noted: HepG2 Sp1 cis-reporter transcription, actives raise or lower the signal. The essentials: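 Measures mRNA induction of an Sp1-linked reporter in HepG2 cells 24 h post-dosing. Multiplexed reporters read by RT-PCR and capillary electrophoresis; DMSO serves as negative control and baseline.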

Test [7] can be described thus: ATG_SREBP_CIS: Attagene CIS-FACTORIAL HepG2 Assay for human Sterol Regulatory Element Binding (SREBP) (AID 2282962). To be noted: HepG2 Attagene cis-factorial SREBP reporter, mRNA; actives raise or lower the signal. The essentials:
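HepG2 cells transiently transfected with multiplexed cis-element reporter units report endogenous transcription factor activity. After 24 h of chemical exposure, reporter mRNA was quantified by RT-PCR, 6-FAM labelling, HpaI digestion and capillary electrophoresis; bidirectional fits used DMSO as baseline.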

Test [8] concerns the target Signal transducer and activator of transcription 3 (Homo sapiens) (UniProt P40763). Briefly: ATG_STAT3_CIS: Attagene CIS-FACTORIAL HepG2 Assay for human Signal Transducer and Activator of Transcription 3 (STAT3) (AID 2282963). To be noted: HepG2, Attagene cis-factorial STAT3 reporter transcription; actives raise or lower the signal. The essentials: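 Transcript-level reporter assay. HepG2 transient MRTU transfection, 24 h exposure, fluorescence detection after RT-PCR and CE; DMSO baseline.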

Test [9] in a line: ATG_TCF_b_cat_CIS: Attagene CIS-FACTORIAL HepG2 Assay for human T-Cell-Factor with beta-catenin (TCF/b-cat) (AID 2282965). The settings on record: HepG2 TCF/beta-catenin cis-reporter transcription, actives raise or lower the signal. The essentials:
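Using capillary electrophoresis as the read-out, labelled reporter cDNA fragments from transiently transfected HepG2 were sized and quantified. Exposure lasted 24 hours; activity in either direction was referenced to DMSO.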

Test [10] can be described thus: ATG_TA_CIS: Attagene CIS-FACTORIAL HepG2 Assay for human TA Basal Promoter (AID 2282964). To be noted: HepG2 Attagene CIS-factorial TA basal promoter reporter; actives raise or lower the signal. In outline:
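HepG2 cells transiently transfected with multiplexed cis-promoter reporter units, dosed 24 h. Reporter mRNA measured by RT-PCR, 6-FAM labelling, HpaI digestion and capillary electrophoresis; bidirectional fit versus DMSO baseline, serving as background control.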

Signal transducer and activator of transcription 3 (Homo sapiens), sequence (P40763 whole entry, looked up): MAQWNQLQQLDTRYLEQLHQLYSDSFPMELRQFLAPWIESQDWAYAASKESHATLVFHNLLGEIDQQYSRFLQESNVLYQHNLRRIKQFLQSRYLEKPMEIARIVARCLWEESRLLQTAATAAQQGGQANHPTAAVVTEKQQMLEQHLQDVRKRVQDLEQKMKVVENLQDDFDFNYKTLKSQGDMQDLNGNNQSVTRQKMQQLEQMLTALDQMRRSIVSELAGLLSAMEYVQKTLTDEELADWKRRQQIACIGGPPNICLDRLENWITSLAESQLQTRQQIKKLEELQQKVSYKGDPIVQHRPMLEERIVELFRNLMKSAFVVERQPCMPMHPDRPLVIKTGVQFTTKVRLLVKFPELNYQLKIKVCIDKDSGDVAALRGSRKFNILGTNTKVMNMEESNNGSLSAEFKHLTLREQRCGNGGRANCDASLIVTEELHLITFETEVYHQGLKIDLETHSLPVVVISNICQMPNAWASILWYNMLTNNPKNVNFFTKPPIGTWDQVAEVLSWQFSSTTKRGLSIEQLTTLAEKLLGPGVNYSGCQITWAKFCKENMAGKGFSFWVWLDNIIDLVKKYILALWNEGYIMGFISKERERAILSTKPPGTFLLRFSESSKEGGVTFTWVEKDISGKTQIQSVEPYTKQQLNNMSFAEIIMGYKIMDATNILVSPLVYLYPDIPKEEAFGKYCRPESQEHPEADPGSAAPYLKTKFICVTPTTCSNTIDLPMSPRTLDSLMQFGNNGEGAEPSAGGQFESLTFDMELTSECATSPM
Transcription factor Sp1 (Homo sapiens), sequence (P08047 whole entry, looked up): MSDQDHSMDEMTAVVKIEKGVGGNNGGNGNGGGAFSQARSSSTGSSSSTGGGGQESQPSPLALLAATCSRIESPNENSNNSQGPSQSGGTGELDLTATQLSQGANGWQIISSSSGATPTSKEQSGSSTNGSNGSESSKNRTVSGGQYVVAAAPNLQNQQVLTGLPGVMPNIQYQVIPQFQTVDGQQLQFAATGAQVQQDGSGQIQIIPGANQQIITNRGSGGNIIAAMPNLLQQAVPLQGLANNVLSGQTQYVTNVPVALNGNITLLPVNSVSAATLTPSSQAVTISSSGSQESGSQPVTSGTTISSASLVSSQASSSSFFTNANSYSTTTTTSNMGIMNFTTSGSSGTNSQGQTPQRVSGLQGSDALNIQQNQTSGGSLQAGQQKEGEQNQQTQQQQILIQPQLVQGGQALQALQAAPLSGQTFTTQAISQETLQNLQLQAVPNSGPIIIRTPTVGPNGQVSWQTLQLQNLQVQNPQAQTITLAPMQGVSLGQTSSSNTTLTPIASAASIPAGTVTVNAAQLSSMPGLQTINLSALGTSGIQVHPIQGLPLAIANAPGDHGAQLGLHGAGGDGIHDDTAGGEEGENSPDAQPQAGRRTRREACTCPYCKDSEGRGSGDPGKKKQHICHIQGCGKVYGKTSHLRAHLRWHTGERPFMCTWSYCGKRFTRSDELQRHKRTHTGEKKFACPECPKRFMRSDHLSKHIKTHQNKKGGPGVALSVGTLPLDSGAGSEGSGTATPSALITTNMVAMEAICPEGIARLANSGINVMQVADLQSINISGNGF
Paired box protein Pax-6 (Homo sapiens), sequence (P26367 whole entry, looked up): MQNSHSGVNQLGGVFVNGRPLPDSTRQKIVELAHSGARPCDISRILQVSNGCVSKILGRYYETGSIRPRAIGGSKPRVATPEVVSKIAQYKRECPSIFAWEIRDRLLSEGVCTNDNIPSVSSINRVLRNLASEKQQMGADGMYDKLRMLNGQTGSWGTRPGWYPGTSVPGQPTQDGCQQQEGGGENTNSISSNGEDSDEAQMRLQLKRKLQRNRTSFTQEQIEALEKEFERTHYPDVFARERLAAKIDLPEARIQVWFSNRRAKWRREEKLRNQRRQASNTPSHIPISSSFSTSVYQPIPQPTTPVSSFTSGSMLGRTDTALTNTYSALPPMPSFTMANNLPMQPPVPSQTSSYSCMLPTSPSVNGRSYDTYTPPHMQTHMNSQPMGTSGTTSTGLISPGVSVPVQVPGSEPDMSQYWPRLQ

Consider `CCCC(C)C=O` (centres undefined), for which the molecule was classed as inactive in test [1], in [2], in test [3], in [4], in test [5] and in [6]. Moreover, the molecule was called inactive in test [7], in test [8] and in test [9].
In general, AC50 refers to the concentration giving half of the maximal activity seen. Turning to `O=C=NC1CCC(CC2CCC(N=C=O)CC2)CC1` (centres undefined), the molecule was classed as inactive in test [1], in test [2], in [5], in test [6], in [7] and in test [10]. The AC50 in test [3] is 68.9 µM (active); in test [4], 69.6 µM (active); in [8], 164 µM (active); in test [9] it was 69.3 µM (active).
Take `Nc1cc([N+](=O)[O-])ccc1Cl`: the outcome in test [1], in [2], in test [3], in [4], in [5] and in test [6] was inactive. For the same molecule, the call in [7], in test [8], in test [10] and in [9] was inactive.
On to `CC1COc2ccccc2N1C(=O)C(Cl)Cl` (centres undefined), for which the results for the half-maximal activity concentration (AC50) in test [1] and in [2] were 26.7 µM (active) and 26.6 µM (active), respectively. Moreover, the molecule was classed as inactive in test [3], in test [4], in [5], in [6], in [7] and in test [8]. In addition, the result in test [10] and in [9] was inactive.
Take `OCCCCCO`: the result in [1], in test [3], in test [4], in test [5], in [6] and in test [7] was inactive. Besides, the outcome in test [8], in [10] and in [9] was inactive. Also, the half-maximal activity concentration (AC50) in test [2] was 76.5 µM (active).
For the molecule `C=C(C)C(=O)NCCCN(C)C`, the molecule was called inactive in test [1], in test [2], in test [3], in [4], in test [5] and in test [6]. For the same molecule, the call in test [7], in [8], in [10] and in test [9] was inactive.
With `CC(=O)OCCC(C)CC(C)(C)C` (centres undefined), the outcome in [1], in test [2], in test [3], in [4], in test [5] and in [6] was inactive. For the same molecule, the molecule was called inactive in test [7], in test [8], in [10] and in [9].
On to `CCCCCC(CO)CCC` (centres undefined), for which the outcome in test [1], in test [2], in test [3], in test [4], in [5] and in [6] was inactive. In addition, the molecule was called inactive in test [7], in test [8], in test [10] and in [9].
As for `OCCOc1cccc(OCCO)c1`, the molecule was called inactive in [1], in [2], in test [3], in test [4], in test [5] and in test [6]. Also, the molecule was called inactive in test [7], in test [8], in [10] and in [9].
Consider `BrC1CCC(Br)C(Br)CCC(Br)C(Br)CCC1Br` (centres undefined), for which the AC50 in test [1] was 20.5 µM (active); in test [2], 0.95 µM (active); in test [6], 87 µM (active); in test [7], 53.7 µM (active). Moreover, the result in test [3], in test [4], in test [5], in test [8], in test [10] and in [9] was inactive.
Turning to `COC(=O)OC`, the molecule was called inactive in test [1], in test [2], in test [3], in test [4], in [5] and in test [6]. Further, the call in test [7], in [8], in [10] and in [9] was inactive.
`O=C(Cl)c1cccc(C(=O)Cl)c1`: the molecule was called inactive in test [1], in [3], in [4], in test [5], in test [6] and in test [7]. Also, the molecule was called inactive in test [8], in test [10] and in [9]. The AC50 in test [2] is 27.5 µM (active).
For the molecule `Cc1c(Cl)c(=O)oc2cc(O)ccc12`, the molecule was called inactive in test [1], in test [3], in test [4], in test [5], in test [8] and in [10]. Besides, the call in test [9] was inactive. Moreover, the figures for the concentration at half-maximal activity (AC50) in test [2], in test [6] and in test [7] were 70.3 µM (active), 26.8 µM (active) and 120 µM (active), respectively.
For `COc1ccc(NC(=O)CC(C)=O)cc1`, the call in test [1], in test [2], in [3], in [4], in [5] and in test [6] was inactive. Besides, the outcome in test [7], in [8], in [10] and in test [9] was inactive.
`C=CC[N+](C)(C)CC=C`: the result in test [1], in test [2], in test [3], in test [4], in test [5] and in test [6] was inactive. Further, the outcome in [7], in test [8], in [10] and in test [9] was inactive.
On to `CCCCOCCOCCSC#N`, for which the call in test [1], in [3], in test [4], in test [5], in [6] and in [7] was inactive. Further, the call in test [8], in [10] and in test [9] was inactive. The AC50 in test [2] was 1.92 µM (active).
For `COCCOCCOCCOCCOCCO`, the outcome in [1], in [2], in test [3], in test [4], in test [5] and in [6] was inactive. Also, the call in test [7], in test [8], in [10] and in test [9] was inactive.
In the case of `C=CC(C)(C)O`, the result in test [1], in test [2], in [3], in test [4], in test [5] and in test [6] was inactive. Also, the outcome in test [7], in test [8], in [10] and in test [9] was inactive.
